This is part of a sample that, as a whole, favours compounds with a hit. Of some 83,000 tested, about 20% had one in any assay.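 Each cell line was grown in a 96-well plate and treated with one concentration of compound for 48 hours. Values below 10 were considered active.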 A number with no mark means an inactive call. The source made the active and inactive calls.
Legend:
Experiment in all cases: NCI-60 one-dose screen, 48 h (100 = growth as untreated, 0 = no growth, -100 = all killed)
Conditions in all cases: 10 µM unless noted
HCT-15 colon = test system: HCT-15 colon
HT29 colon = test system: HT29 colon
SNB-75 CNS = test system: SNB-75 CNS
SNB-19 CNS = test system: SNB-19 CNS
U251 CNS = test system: U251 CNS
PC-3 prostate = test system: PC-3 prostate
SK-MEL-5 melanoma = test system: SK-MEL-5 melanoma
UACC-62 melanoma = test system: UACC-62 melanoma
SK-MEL-28 melanoma = test system: SK-MEL-28 melanoma
LOX IMVI melanoma = test system: LOX IMVI melanoma

Structure (SMILES) | growth (HCT-15 colon) | growth (HT29 colon) | growth (SNB-75 CNS) | growth (SNB-19 CNS) | growth (U251 CNS) | growth (PC-3 prostate) | growth (SK-MEL-5 melanoma) | growth (UACC-62 melanoma) | growth (SK-MEL-28 melanoma) | growth (LOX IMVI melanoma)
CCN(CCCOc1ccc2c(Nc3cc(CC(=O)Nc4cccc(F)c4)[nH]n3)ncnc2c1)CCOP(=O)(O)O | 84.7% | 30.5% | 80.5% | 71.1% | 71.8% | 80% | 99.8% | 53.7% | 55.3% | 
CC12O[C@H](C[C@@H](OC(=O)CCC(=O)O)[C@H]1O)n1c3ccccc3c3c4c(c5c6ccccc6n2c5c31)C(=O)NC4=O | 15% | 21.2% | -8.7% (active) | 43.2% | 50.6% | 48% | -19% (active) | -6.1% (active) | 33.8% | 
c1cc[n+](Cc2c3ccccc3cc3c2ccc2ccccc23)cc1 | 91.5% | 25.6% | 29.6% | 6.26% (active) | 6.64% (active) | 42% | -60.1% (active) | 11.2% | -2.27% (active) | 
O=C(Nc1cn[nH]c1-c1nc2ccc(CN3CCOCC3)cc2[nH]1)NC1CC1 | 50.2% | 16.3% | -42.1% (active) | 19.5% | 18.6% | 38.5% | 36.1% | 25.1% | 39.5% | 
CNC(=O)c1cnc(C)nc1-c1cc(C(C)(C)C)c(O)c(C(C)(C)C)c1 | 103% | 106% | 67.6% | 87.2% | 97.1% | 89.3% | 92.1% | 90.7% | 107% | 110%
O=C1NC(=O)[C@@H](c2cn3c4c(cccc24)CCC3)[C@@H]1c1c[nH]c2ccccc12 | 16.8% | 0.272% (active) | 5.51% (active) | 27.3% | 8.44% (active) | 21.1% | 3.82% (active) | 33.9% | 61.3% | 19.2%
COc1cc(OC)c(/C=C/S(=O)(=O)Cc2ccc(OC)c(NCC(=O)O)c2)c(OC)c1 | 11.8% | 0.285% (active) | 18.2% | 29.4% | 11.4% | 21.9% | -12.1% (active) | 37.4% | 65.9% | 
COC(=O)[C@@H](C)CNS(=O)(=O)N(c1cc(C(F)(F)F)cc(C(F)(F)F)c1)C1CCN(Cc2ccc(F)cc2)CC1 | 27.9% | 19.5% | 65.4% | 67.7% | 52.3% | 45.4% | 29.9% | 69.1% | 82.9% | 
Cc1c(N)ccc(-c2ccc(N)c(C)c2S(=O)(=O)O)c1S(=O)(=O)O | 111% | 111% | 101% | 112% | 106% | 98.4% | 110% | 105% | 115% | 
Cc1cc(-c2cc(OC(=O)c3ccccc3)ccc2Cl)cc2nnc(Nc3ccc(OCCN4CCCC4)cc3)nc12 | -66.9% (active) | 63.9% | 32.7% | 91.9% | 84.8% | -20.2% (active) | 83.1% | 75.6% | 89.2% | 
COc1cccc(Nc2ncnn3ccc(CN4CC[C@@H](N)[C@H](O)C4)c23)c1 | 28.7% | 27.1% | -44.6% (active) | 43.1% | 63.2% | 56.3% | 76.2% | 93.4% | 89.7% | 
Cc1ccc(N)cc1CN1C(=O)c2ccccc2C1=O | 101% | 85.5% | 87% | 102% | 102% | 90.1% | 103% | 103% | 110% | 
O=C(COc1ccc(/C=C2\Cc3ccc(Cl)cc3C2=O)cc1)Nc1nccs1 | 98.5% | 108% | 86.6% | 83.8% | 108% | 96% | 99.3% | 95.3% | 122% | 
COc1cc(NCCN(CC(C)C)CC(C)C)c2ncc(C)cc2c1 | 34.2% | 86.1% | 95.3% | 85.3% | 67.9% | 47.8% | 23.6% | 53% | 79.7% | 
COc1cc2ncnc(Nc3cccc(Cl)c3F)c2cc1OC(=O)N1CCN(C)C[C@H]1C | 75.1% | 53.9% | 71% | 83.4% | 75.8% | 64.4% | 81.3% | 77.3% | 87.3% | 
CC/C(=C(\c1ccc(OCCN2CCCCCCC2)cc1)c1ccc(OC(=O)C2CCCCC2)cc1)c1ccc(Cl)cc1 | 94.3% | 86.9% | 99.7% | 110% | 98.9% | 91.4% | 102% | 108% | 96.3% | 
CC(=O)C1CC(C)CCC1C(C)C (configuration not stated) | 104% | 101% | 81.1% | 91.1% | 107% | 55.4% | 98.9% | 85.3% | 123% | 
Cc1ccc(-c2nc3ccc(Cl)cn3c2NC2CCCCC2)o1 | 66.8% | 48.4% | 83.5% | 97.4% | 86.8% | 45.4% | 66.4% | 72.4% | 100% | 
Cc1cccc(C)c1N1C(c2ccccc2)=NNC12C=CC(=O)c1c(O)cccc12 (configuration not stated) | 32.8% | 89.4% | 96.7% | 69.7% | 40.9% | 38.8% | -37.2% (active) | 24.5% | 110% | 
COc1cc2cc(NCc3ccc(F)cc3)nc(C)c2cc1OC | 50.9% | 11.9% | 101% | 43.8% | 29.7% | 48.2% | 38.3% | 27.8% | 35.4% | 
COc1cnc2c(c1)C(=O)c1c-2n(CCCNC2=NCCS2)c(=O)c2cc(Cl)ccc12 | -69.2% (active) | -82.7% (active) | 57.9% | -29.7% (active) | -89.7% (active) | 20.5% | 39.4% | -76.6% (active) | 90.8% | -90.5% (active)
Cc1nc(Nc2n[nH]c3c2CN(C(=O)N[C@H](CN(C)C)c2ccccc2)C3(C)C)c2sccc2n1 | 20% | -29.6% (active) | -80% (active) | 0.125% (active) | -22.7% (active) | -10% (active) | -84.9% (active) | -87% (active) | -33.7% (active) | 
C=CC(=O)Nc1cccc(Nc2nc(Nc3ccc(N4CCN(C(C)=O)CC4)cc3OC)ncc2C(F)(F)F)c1 | 5% (active) | -7.05% (active) | 16.1% | 39.6% |  | 27.6% | 6.86% (active) | 11.1% | 50.6% | 
CC(C)=CCc1cc2c(cc1O)C1=C(C(=O)C3=C(NCCS3(=O)=O)C1=O)C(C=C(C)C)O2 (configuration not stated) | 39.8% | 47.9% | 71.4% | 31.7% |  | 16.4% | 5.34% (active) | 28.2% |  | 4.56% (active)
O=C(NOC[C@H](O)CO)c1ccc(F)c(F)c1Nc1ccc(I)cc1F | 53% | 7.15% (active) | 59.9% | 49.1% |  | 92.8% | 42.5% | -10.7% (active) |  | 23.1%
COC(=O)[C@@H](OC)[C@@H]1Cc2cc3cc(OC4CC(OC5CC(O)C(O)C(C)O5)C(O)C(C)O4)c(C)c(O)c3c(O)c2C(=O)[C@H]1OC1CC(OC2CC(OC3CC(C)(O)C(O)C(C)O3)C(O)C(C)O2)C(O)C(C)O1 (some centres not stated) | 7.16% (active) | 3.61% (active) | -79.3% (active) | 4.99% (active) |  | -23.3% (active) | -69.5% (active) | -58.5% (active) | -38% (active) | -24% (active)
C=CCCCC(=O)CCC(=O)OCC1O[C@@H](O[C@@H]2C(O)[C@@H](OC(C)=O)C(C)O[C@H]2O[C@H](CC=C)CCCCC)C(O)[C@@H](OC(=O)/C(C)=C/C)[C@@H]1OC(=O)/C=C/c1ccccc1 (some centres not stated) | 20.6% | 0.411% (active) | 30.1% | 45.7% |  | 31.3% | -71.5% (active) | 20.1% | 33% | -52.9% (active)
Nc1nc(N)c2cc(CNc3ccc(C(=O)NC(CC(=O)O)C(=O)O)cc3)ccc2n1 (configuration not stated) | 36.9% | 19.8% | 52.8% | 43.4% |  | 31.2% | 21.8% | 3.72% (active) | 54.3% | 15.2%

Reference: PubChem BioAssay (NCI)
